IDE cell inh: human IDE inhibitors in live cells, primary screen, fluorescence polarization, HEK cells, FAbetaB substrate; Insulin-degrading enzyme (Homo sapiens), P14735; FAbetaB cleavage; inhibition, % at 5.59 µM; 0.41% of 320,000 active; AID 434962, 2010;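 active = percent inhibition above the average of all tested compounds plus 3 SD, set per screening campaign, cut at about 16% in these data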;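 also: IDE supplied by intact live HEK cells; FP after avidin binding of uncleaved biotin substrate so inhibition keeps polarization high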
Target sequence (P14735 whole entry, looked up): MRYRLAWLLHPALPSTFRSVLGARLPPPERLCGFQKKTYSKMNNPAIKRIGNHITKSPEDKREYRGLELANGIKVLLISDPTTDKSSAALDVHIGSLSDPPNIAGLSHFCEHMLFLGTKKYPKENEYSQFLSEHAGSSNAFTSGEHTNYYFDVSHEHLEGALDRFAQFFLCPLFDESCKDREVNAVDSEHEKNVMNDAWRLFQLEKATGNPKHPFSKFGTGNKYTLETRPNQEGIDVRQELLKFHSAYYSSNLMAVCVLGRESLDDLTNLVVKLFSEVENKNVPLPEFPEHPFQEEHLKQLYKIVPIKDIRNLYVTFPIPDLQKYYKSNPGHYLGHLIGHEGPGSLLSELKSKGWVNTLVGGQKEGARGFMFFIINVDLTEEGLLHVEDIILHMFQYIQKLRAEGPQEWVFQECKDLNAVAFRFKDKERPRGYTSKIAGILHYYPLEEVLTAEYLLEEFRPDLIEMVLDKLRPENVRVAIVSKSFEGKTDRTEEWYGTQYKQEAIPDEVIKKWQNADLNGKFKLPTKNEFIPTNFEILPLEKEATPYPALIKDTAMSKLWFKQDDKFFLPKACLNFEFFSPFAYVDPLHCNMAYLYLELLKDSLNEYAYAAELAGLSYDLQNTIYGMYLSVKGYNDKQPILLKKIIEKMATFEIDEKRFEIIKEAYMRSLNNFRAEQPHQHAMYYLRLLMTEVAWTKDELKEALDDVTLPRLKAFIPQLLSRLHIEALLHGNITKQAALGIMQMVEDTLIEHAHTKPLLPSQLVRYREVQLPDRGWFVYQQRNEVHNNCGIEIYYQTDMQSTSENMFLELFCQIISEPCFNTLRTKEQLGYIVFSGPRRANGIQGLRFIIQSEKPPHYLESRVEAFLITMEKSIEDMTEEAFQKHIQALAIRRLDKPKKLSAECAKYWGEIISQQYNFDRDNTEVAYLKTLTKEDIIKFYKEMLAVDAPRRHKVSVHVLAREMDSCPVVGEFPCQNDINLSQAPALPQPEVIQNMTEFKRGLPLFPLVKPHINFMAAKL
CRFBP-R2 agonist: agonists of CRF-BP/CRF-R2 complex, primary screen, cell-based, HEK293, calcium dye fluorescence, uHTS. CRF-binding protein / CRF receptor 2 complex (human). calcium dye fluorescence (FLIPR); percent of saturating CRF peptide response. activation, % at 13.2 µM. 0.46% of 350,000 active. AID 588473, 2011;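 active = activation of at least 50%, plus an integration ratio under a set limit after plate pattern correction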
cardiac RTF act: cardiac RTF calcium sensitivity activators, primary screen, biochemical, IANBD-TnC fluorescence, EC20 calcium; 0.24% of 340,000 active; IANBD-labeled TnC RTF fluorescence at EC20 calcium; 0% EC20 calcium, 100% full calcium; activation, % at 7.2 µM; Troponin I, cardiac muscle (Homo sapiens) + Troponin T, cardiac muscle (Homo sapiens) + …; AID 493008, 2010;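 active = activation above the mean over all tested compounds plus 3 SD, cut at about 30% in these data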;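 also: rise in fluorescence read as greater calcium sensitivity of cardiac thin filaments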
CRFBP-R2 block: antagonists of CRF-BP/CRF-R2 complex, primary screen, cell-based, HEK293, calcium dye fluorescence, uHTS; CRF-induced calcium fluorescence; inhibition, % at 11.8 µM; 0.59% of 350,000 active;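 active = inhibition of the ligand-induced calcium signal above about 50% at the single tested concentration, limit read from the data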
IDE cell activ: human IDE activators in live cells, primary screen, fluorescence polarization, HEK cells, FAbeta-B substrate; Insulin-degrading enzyme (Homo sapiens), P14735; FAbeta-B cleavage; 0% vehicle, 100% cell-free pure enzyme wells; activation, % at 5.96 µM; 0.073% of 340,000 active;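 active = activation above the mean of all tested compounds plus 3 SD, set per screening campaign, cut at about 17% in these data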
Cardiac RTF inh: cardiac RTF calcium sensitivity inhibitors, primary screen, biochemical, IANBD-TnC fluorescence, EC70 calcium; Troponin I, cardiac muscle (Homo sapiens) + Troponin T, cardiac muscle (Homo sapiens) + …; IANBD-labeled cardiac RTF, Ca2+ fluorescence; inhibition, % at 7.15 µM; 0.12% of 340,000 active;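 active = inhibition above the mean inhibition of all tested compounds plus 3 SD, cut at about 17% in these data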;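 also: assay run at fixed EC70 calcium of 1.6 mM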
IDE cell inh cf: human IDE inhibitors in live cells, confirmation, fluorescence polarization, HEK cells, FAbetaB substrate; FAbetaB cleavage; 51% of 1,200 active; AID 435028, 2010; shares compounds with IDE cell inh; inhibition, % at 5.59 µM;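 active = mean inhibition across triplicate wells above the cutoff set by the earlier primary insulin-degrading enzyme screen, cut at about 16% in these data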
HEK cytotox: cytotoxicity in HEK cells, cytotoxicity control for IDE inhibitor project, cell-based, luminescence; shares compounds with IDE cell inh; HEK293 cytotoxicity, ATP luminescence; inhibition, % at 5.59 µM; 28% of 1,200 active; AID 449730, 2010; in the data active = inhibition above about 22%
A number is an active result. Compounds with a hit are over-represented: about 1.5% of the library has one in this group of screens.

Cc1cc(C)c2c(=O)n(CC(=O)Nc3cccc(F)c3)sc2n1 was read as IDE cell inh 21, CRFBP-R2 agonist inactive, cardiac RTF act inactive, CRFBP-R2 block inactive, IDE cell activ inactive, Cardiac RTF inh inactive, IDE cell inh cf inactive and HEK cytotox 113.
Screening CCOc1ccc(NC(=O)Cn2sc3nc(C)cc(C)c3c2=O)cc1 returned IDE cell inh 40, CRFBP-R2 agonist inactive, cardiac RTF act inactive, CRFBP-R2 block inactive, IDE cell activ inactive, Cardiac RTF inh inactive, IDE cell inh cf inactive and HEK cytotox 79.
CCN(CC)S(=O)(=O)c1ccc(N2CC(C(=O)Nc3cccc(C(=O)NC4CC4)c3)CC2=O)cc1 (centres undefined) was read as CRFBP-R2 agonist inactive, cardiac RTF act inactive, CRFBP-R2 block inactive, IDE cell activ inactive and Cardiac RTF inh inactive.
COc1cccc(/C(O)=C/c2nc3ccc(C(=O)NCCc4cccc(C)c4)cc3[nH]c2=O)c1 was read as IDE cell inh inactive, CRFBP-R2 agonist inactive, cardiac RTF act inactive, CRFBP-R2 block inactive, IDE cell activ inactive and Cardiac RTF inh inactive.
For CCc1cnccc1CCC(=O)Nc1ccccc1C the results were IDE cell inh inactive, CRFBP-R2 agonist inactive, cardiac RTF act inactive, CRFBP-R2 block inactive, IDE cell activ inactive and Cardiac RTF inh inactive.
Screening O=C(NCc1ccco1)c1ccc(N2CCCCC2)c([N+](=O)[O-])c1 returned IDE cell inh inactive, CRFBP-R2 agonist inactive, cardiac RTF act inactive, CRFBP-R2 block inactive, IDE cell activ inactive and Cardiac RTF inh inactive.
`Cc1c(Cl)cccc1NC(=O)COC(=O)c1ccc(CN2CCCC2=O)cc1` gave IDE cell inh inactive, CRFBP-R2 agonist inactive, cardiac RTF act inactive, CRFBP-R2 block inactive, IDE cell activ inactive and Cardiac RTF inh inactive.
`O=C(O)c1ccc(-n2cccc2/C=C2/NC(=O)N(c3cccc(Cl)c3)C2=O)cc1` gave CRFBP-R2 agonist inactive, cardiac RTF act inactive, CRFBP-R2 block inactive, IDE cell activ inactive and Cardiac RTF inh inactive.
Screening CN(C)c1cc[n+](CC(=O)c2ccc(-c3ccccc3)cc2)cc1 returned IDE cell inh 22, CRFBP-R2 agonist inactive, cardiac RTF act inactive, CRFBP-R2 block inactive, IDE cell activ inactive, Cardiac RTF inh inactive, IDE cell inh cf 23 and HEK cytotox 83.
Screening Cc1cccc(N2CCN(C(=O)Cn3sc4nc(C)cc(C)c4c3=O)CC2C)c1 (centres undefined) returned IDE cell inh 41, CRFBP-R2 agonist inactive, cardiac RTF act inactive, CRFBP-R2 block inactive, IDE cell activ inactive, Cardiac RTF inh inactive, IDE cell inh cf inactive and HEK cytotox 76.
CCOC(=O)c1cn(CC(=O)Nc2cccc(F)c2)nn1 was read as IDE cell inh inactive, CRFBP-R2 agonist inactive, cardiac RTF act inactive, CRFBP-R2 block inactive, IDE cell activ inactive and Cardiac RTF inh inactive.
For O=C(NCCc1ccc(Cl)cc1)C1COc2ccccc2O1 (centres undefined) the results were IDE cell inh inactive, CRFBP-R2 agonist inactive, cardiac RTF act inactive, CRFBP-R2 block inactive, IDE cell activ inactive and Cardiac RTF inh inactive.
`CCOc1cc(/C=C2\C(=N)N3N=C(S(C)(=O)=O)SC3=NC2=O)ccc1OCCOc1cccc(OC)c1` gave IDE cell inh inactive, CRFBP-R2 agonist inactive, cardiac RTF act inactive, CRFBP-R2 block inactive, IDE cell activ inactive and Cardiac RTF inh inactive.
For COc1cc(/C=C/C(=O)O)cc(Br)c1O the results were IDE cell inh inactive, CRFBP-R2 agonist inactive, cardiac RTF act inactive, CRFBP-R2 block inactive, IDE cell activ inactive and Cardiac RTF inh inactive.
Screening COc1ccccc1CN1C[C@@H]2C[C@@H](c3ccc4nsnc4c3)N3CCC[C@@]23C1=O returned IDE cell inh 19, CRFBP-R2 agonist inactive, cardiac RTF act inactive, CRFBP-R2 block inactive, IDE cell activ inactive, Cardiac RTF inh inactive, IDE cell inh cf inactive and HEK cytotox inactive.
Screening Cc1ccccc1NC(=O)COC(=O)c1cc(S(=O)(=O)N2CCOCC2)ccc1C returned IDE cell inh inactive, CRFBP-R2 agonist inactive, cardiac RTF act inactive, CRFBP-R2 block inactive, IDE cell activ inactive and Cardiac RTF inh inactive.
For Cc1csc2ncnc(NNC(=O)c3ccc(Cl)cc3)c12 the results were IDE cell inh 17, CRFBP-R2 agonist inactive, cardiac RTF act inactive, CRFBP-R2 block inactive, IDE cell activ inactive, Cardiac RTF inh inactive, IDE cell inh cf inactive and HEK cytotox 34.
`C#CCOCCOCCOCCNc1nc(N2CCN(C(=O)[C@H](CCCN=C(N)N)n3cc(C(N)[C@H](C)CC)nn3)CC2)nc(N2CCN(C(=O)[C@H](CC(N)=O)n3cc(C(N)[C@@H](C)CC)nn3)CC2)n1` (some centres undefined) gave IDE cell inh inactive, CRFBP-R2 agonist inactive, cardiac RTF act inactive, CRFBP-R2 block inactive, IDE cell activ inactive and Cardiac RTF inh inactive.
For CN(C)c1ccc(/C=C(\C#N)C(=O)NCc2ccco2)cc1 the results were IDE cell inh 22, IDE cell inh cf inactive and HEK cytotox inactive.
For NC(N)=NC(N)=Nc1cccc2ccccc12 the results were IDE cell inh 17, CRFBP-R2 agonist inactive, cardiac RTF act inactive, CRFBP-R2 block inactive, IDE cell activ inactive, Cardiac RTF inh inactive, IDE cell inh cf inactive and HEK cytotox inactive.
COc1ccc(/C=C/C(=O)C2C(=O)C=C(C)OC2=O)cc1O (centres undefined) was read as IDE cell inh 28, CRFBP-R2 agonist inactive, cardiac RTF act inactive, CRFBP-R2 block inactive, IDE cell activ inactive, Cardiac RTF inh inactive, IDE cell inh cf inactive and HEK cytotox inactive.
Screening Cc1ccc2nc(-c3ccc(NC(=O)c4ccco4)cc3)[nH]c2c1 returned IDE cell inh 17, CRFBP-R2 agonist inactive, cardiac RTF act inactive, CRFBP-R2 block inactive, IDE cell activ inactive, Cardiac RTF inh inactive, IDE cell inh cf inactive and HEK cytotox inactive.
COC1=CC(=Cc2c(N)n3nc(CC(=O)N4CCOCC4)sc3nc2=O)C=C(OC)C1=O was read as IDE cell inh 121, CRFBP-R2 agonist 151, cardiac RTF act inactive, CRFBP-R2 block inactive, IDE cell activ inactive, Cardiac RTF inh inactive, IDE cell inh cf 26 and HEK cytotox inactive.
Screening CCN(CC)c1ccc(/C=C(\C#N)C(=O)NCc2ccco2)cc1 returned IDE cell inh 90, IDE cell inh cf 52 and HEK cytotox inactive.
